Data as given in PubChem BioAssay AID1159577 (Broad Institute, 2015).
Hit rate of the full screen: of about 1,300 compounds, about 240 (18%) were called active. Another 8% or so got no clear call; they are omitted. How the calls were made is not given here. Not all results are given here. Measured potencies and affinities stand elsewhere.

experiment: toxicity to human hepatoma HepG2 cells – cell-based, cherry-picked samples, cytotoxicity control, dose response (AID 1159577); conditions: HepG2 cytotoxicity counterscreen, plate reader; series mostly up to 19.5 µM

SMILES | outcome
C[C@H](CO)N1C[C@H](C)[C@H](CN(C)CC2CC2)Oc2ccc(NC(=O)Nc3ccccc3)cc2CC1=O | inactive
C[C@H](CO)N1C[C@H](C)[C@@H](CN(C)C(=O)Nc2ccc3c(c2)OCO3)Oc2ccc(NC(=O)Nc3ccc(C(F)(F)F)cc3)cc2CC1=O | inactive
COc1ccc(NC(=O)N(C)C[C@H]2Oc3ccc(NC(=O)Nc4ccc(C(F)(F)F)cc4)cc3CC(=O)N([C@H](C)CO)C[C@@H]2C)cc1 | inactive
C[C@@H]1CN([C@@H](C)CO)C(=O)Cc2cc(NC(=O)Nc3ccccc3)ccc2O[C@H]1CN(C)CC1CC1 | inactive
C[C@H](CO)N1C[C@H](C)[C@@H](CN(C)C(=O)Nc2ccc(F)cc2)Oc2ccc(NC(=O)Nc3ccc(C(F)(F)F)cc3)cc2CC1=O | inactive
C[C@H]1CN([C@@H](C)CO)C(=O)Cc2cc(NC(=O)Nc3ccc(C(F)(F)F)cc3)ccc2O[C@@H]1CN(C)C(=O)Nc1ccc2c(c1)OCO2 | inactive
O=C(c1cccc(F)c1)N1CC(=O)N2[C@H](C1)[C@@H](c1ccc(-c3cccnc3)cc1)[C@@H]2CO | inactive
COCC(=O)N1CCC2(CC1)CN(Cc1cccc(OC)c1)[C@@H](CO)c1[nH]c3cc(OC)ccc3c12 | inactive
C[C@@H]1CN([C@@H](C)CO)C(=O)c2cccc(NC(=O)c3nc4ccccc4s3)c2O[C@@H]1CN(C)C(=O)Nc1cccc2ccccc12 | inactive
Cc1ccc(-c2ccc3c(c2)O[C@@H](CN(C)C(=O)C2CCCCC2)[C@H](C)CN([C@H](C)CO)S3(=O)=O)cc1 | inactive
N#Cc1cccc(-c2ccc3c(c2)[C@H]2[C@H](CCN2C(=O)c2ccncc2)[C@H](CO)N3)c1 | inactive
COc1cccc(CN2CC3(CN(Cc4ccccn4)C3)c3c([nH]c4cc(OC)ccc34)[C@H]2CO)c1 | inactive
COc1ccc2c3c(n(C)c2c1)[C@H](CO)N(C(=O)Nc1ccc(F)cc1)CC31CCN(Cc2ccccn2)CC1 | inactive
COc1ccc2c3c(n(C)c2c1)[C@@H](CO)NCC31CCN(Cc2ccc(-c3ccccn3)cc2)CC1 | inactive
COc1cccc(CN2CC3(CN(Cc4ccccn4)C3)c3c([nH]c4cc(OC)ccc34)[C@@H]2CO)c1 | inactive
COc1ccc(S(=O)(=O)N(C)C[C@@H]2OCc3ccccc3-c3c(n(C)c4ccccc34)C(=O)N([C@H](C)CO)C[C@H]2C)cc1 | inactive
C[C@@H]1CN([C@@H](C)CO)C(=O)c2c(c3ccccc3n2C)-c2ccccc2CO[C@H]1CN(C)S(=O)(=O)c1ccc(C(F)(F)F)cc1 | inactive
O=C(c1ccccn1)N1CC[C@H]2[C@H](CO)Nc3ccc(-c4ccccc4)cc3[C@H]21 | inactive
CCC(=O)N1CCC2(CC1)CN(Cc1ccc(Cl)cc1)[C@H](CO)c1[nH]c3cc(OC)ccc3c12 | inactive
Cc1ccccc1-c1ccc(C2[C@H]3CNC[C@@H]2N3S(=O)(=O)c2cccc(F)c2)cc1 (stereo not given in full) | inactive
N#C[C@@H]1[C@@H](c2ccc(C#CC3CCCCC3)cc2)[C@H](CO)N1C(=O)Nc1ccc(F)cc1 | inactive
N#C[C@@H]1[C@H](c2ccc(C#CC3CCCCC3)cc2)[C@H](CO)N1C(=O)Nc1ccc(F)cc1 | inactive
CC(C)NC(=O)N1[C@H](C#N)[C@H](c2ccc(C#CC3CCCCC3)cc2)[C@@H]1CO | inactive
N#C[C@@H]1[C@@H](c2ccc(C#Cc3ccc(F)cc3)cc2)[C@H](CO)N1C(=O)C1CCCC1 | inactive

SMILES | outcome
OC[C@@H]1[C@@H](c2ccccc2)C2(CN(CCC(F)(F)F)C2)N1Cc1ccccc1 | inactive
O=C(C[C@@H]1C[C@H]2c3cc(NC(=O)Nc4ccccc4)ccc3O[C@H]2[C@H](CO)O1)NCc1ccccc1 | inactive
O=C(c1cccnc1)N1CC(=O)N2[C@H](C1)[C@@H](c1ccc(-c3cccnc3)cc1)[C@@H]2CO | inactive
CN1c2ccc(-c3ccccc3)cc2[C@@H]2[C@@H](CCN2C(=O)c2ccccc2)[C@H]1CO | inactive
CCS(=O)(=O)N1CC(=O)N2[C@H](CO)[C@@H](c3ccc(-c4ccccc4F)cc3)[C@@H]2C1 | inactive
Cc1cccc(S(=O)(=O)N2CCCCN3[C@H](C2)[C@@H](c2ccc(-c4cccnc4)cc2)[C@@H]3CO)c1 | inactive
COc1ccc(NC(=O)N2CCCCN3[C@H](CO)[C@H](c4ccc(-c5ccccc5F)cc4)[C@@H]3C2)cc1 | inactive
CCS(=O)(=O)N1CCCCN2[C@H](CO)[C@@H](c3ccc(-c4cccc(C#N)c4)cc3)[C@@H]2C1 | inactive
N#C[C@@H]1[C@H](c2ccccc2/C=C/c2ccccc2)[C@H](CO)N1S(=O)(=O)c1ccc(F)cc1 | inactive
CCCC(=O)Nc1ccc2c(c1)OC[C@@H](C)N(Cc1cccc(F)c1)C[C@@H](C)[C@H](OC)CN(C)C2=O | inactive
CC(C)NC(=O)N1[C@H](CO)[C@@H](c2ccccc2)C12CN(Cc1ccc(Cl)cc1)C2 | inactive
CO[C@H]1CN(C)C(=O)c2cc(NC(=O)Cc3ccccc3)ccc2OC[C@H](C)N(C(=O)c2ccccc2F)C[C@H]1C | inactive
CCCNC(=O)Nc1ccc2c(c1)OC[C@H](C)N(Cc1ccc(-c3ccccn3)cc1)C[C@H](C)[C@H](OC)CN(C)C2=O | inactive
COc1cccc(S(=O)(=O)N2CCC3(CC2)CN[C@H](CO)c2[nH]c4cc(OC)ccc4c23)c1 | inactive
C[C@@H]1CN([C@H](C)CO)S(=O)(=O)c2ccc(C#Cc3ccccc3)cc2O[C@H]1CN(C)C(=O)C1CC1 | inactive
CO[C@@H]1CN(C)C(=O)c2ccc(NC(=O)c3ccc4c(c3)OCO4)cc2OC[C@@H](C)N(Cc2ccc3c(c2)OCO3)C[C@H]1C | inactive
COc1ccc2c3c([nH]c2c1)[C@@H](CO)N(Cc1cc(F)ccc1F)CC31CCN(C(=O)C2CCC2)CC1 | inactive
CCS(=O)(=O)N1CCCCN2[C@H](CO)[C@H](c3ccc(-c4cccc(C#N)c4)cc3)[C@H]2C1 | inactive
CCS(=O)(=O)N1CCCCN2[C@H](CO)[C@H](c3ccc(-c4cccc(C#N)c4)cc3)[C@@H]2C1 | inactive
O=C(c1cnccn1)N1CC(=O)N2[C@@H](CO)[C@H](c3ccc(C#CCc4ccccc4)cc3)[C@@H]2C1 | inactive
C[C@H]1CN([C@@H](C)CO)C(=O)c2cc(NC(=O)Nc3ccc(C(F)(F)F)cc3)ccc2O[C@@H]1CN(C)C(=O)Nc1cccc2ccccc12 | inactive
CCCC#Cc1ccc(CC[C@H]2O[C@H]3CC[C@H](CO)O[C@H]3C[C@@H]2n2cc(C(C)(C)O)nn2)cc1 | inactive
COc1ccccc1NC(=O)N1CCCCN2[C@H](C1)[C@H](c1ccc(C#CC3CC3)cc1)[C@@H]2CO | inactive
O=C(Nc1cccc(F)c1)N1CC(=O)N2[C@H](C1)[C@@H](c1ccc(C#CC3CC3)cc1)[C@@H]2CO | inactive

SMILES | outcome
COc1ccccc1NC(=O)N1CCCCN2[C@@H](CO)[C@H](c3ccc(C#CC4CC4)cc3)[C@@H]2C1 | inactive
O=C(Nc1ccccc1F)N1CC(=O)N2[C@H](CO)[C@@H](c3ccc(-c4ccccc4)cc3)[C@H]2C1 | inactive
CO[C@H]1CN(C)C(=O)c2cc(NC(=O)C3CC3)ccc2OC[C@H](C)N(Cc2cc(F)ccc2F)C[C@H]1C | inactive
COCC(=O)N1[C@@H](C#N)[C@H](c2ccccc2-c2ccccc2)[C@@H]1CO | inactive
CCCC#Cc1ccc2c(c1)[C@@H]1[C@@H](CCN1S(=O)(=O)c1ccccc1C)[C@@H](CO)N2 | inactive
COc1ccc2c3c([nH]c2c1)[C@H](CO)N(Cc1cc(F)ccc1F)CC31CN(C(=O)C2CCC2)C1 | inactive
COc1ccc(-c2ccccc2[C@H]2[C@@H](C#N)N(C(=O)C3CCCCC3)[C@H]2CO)cc1 | inactive
C[C@@H]1CN([C@H](C)CO)C(=O)c2cccc(NC(=O)c3ccc(-c4nccs4)cc3)c2O[C@H]1CN(C)Cc1ccc2c(c1)OCO2 | inactive
OC[C@@H]1[C@H](c2ccc(C3=CCCC3)cc2)[C@@H](CNC2CCCC2)N1CC1CC1 | inactive
N#C[C@@H]1[C@@H](c2ccc(C3=CCCCC3)cc2)[C@H](CO)N1C(=O)NC1CCCC1 | inactive
CCCNC(=O)N1[C@H](C#N)[C@H](c2ccc(C3=CCCCC3)cc2)[C@H]1CO | inactive
CCC(=O)N1[C@H](CO)[C@H](c2ccc(C3=CCCCC3)cc2)[C@H]1CNCC1CCC1 | inactive
C/C=C/c1ccc([C@H]2[C@@H](CO)N(C(=O)C3CCCC3)[C@H]2CNCCC)cc1 | inactive
CCCNC(=O)N1[C@H](C#N)[C@@H](c2ccccc2C2=CCCC2)[C@@H]1CO | inactive
CCCNC[C@H]1[C@@H](c2ccc(C3=CCCCC3)cc2)[C@@H](CO)N1C(=O)C1CCC1 | inactive
N#C[C@@H]1[C@H](c2ccc(C3=CCCC3)cc2)[C@@H](CO)N1C(=O)NC1CCCC1 | inactive
COc1ccc(C#Cc2cccc(-c3nc(C(=O)NCc4ccc5c(c4)OCO5)cc4c3[C@@H](CCO)N(S(=O)C(C)(C)C)C4)c2)cc1OC (stereo not given in full) | inactive
C[C@H]1CN([C@@H](C)CO)C(=O)c2c(c3ccccc3n2C)-c2ccccc2CO[C@@H]1CN(C)C(=O)Nc1cccc(F)c1 | inactive
Cc1ccc(S(=O)(=O)N(C)C[C@H]2Oc3cc(C#Cc4ccncc4)ccc3S(=O)(=O)N([C@@H](C)CO)C[C@@H]2C)cc1 | inactive
CO[C@@H]1CN(C)C(=O)c2ccc(NC(=O)Nc3ccccc3F)cc2OC[C@@H](C)N(CCC(F)(F)F)C[C@H]1C | inactive
CO[C@H]1CN(C)C(=O)c2ccc(NS(=O)(=O)CC(F)(F)F)cc2OC[C@H](C)N(C)C[C@@H]1C | inactive
COc1ccc(C#Cc2ccc([C@@H]3[C@@H](CO)N4C(=O)CN(C(=O)c5ccccc5)C[C@H]34)cc2)cc1 | inactive
